About 83,000 compounds went through this panel and 20% of them were active in at least one assay; those are over-represented in the sample as a whole.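 Assay: single dose, 48 h. Readout: percent growth (0 = no net growth; negative = cell death). Active: <10.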 Values without a mark were called inactive. Active and inactive are the calls of the source.
What was measured:
Experiment in all cases: NCI-60 one-dose screen, 48 h (100 = growth as untreated, 0 = no growth, -100 = all killed)
Conditions in all cases: 10 µM unless noted
HCT-15 colon = test system: HCT-15 colon
HT29 colon = test system: HT29 colon
SNB-75 CNS = test system: SNB-75 CNS
SNB-19 CNS = test system: SNB-19 CNS
U251 CNS = test system: U251 CNS
PC-3 prostate = test system: PC-3 prostate
SK-MEL-5 melanoma = test system: SK-MEL-5 melanoma
UACC-62 melanoma = test system: UACC-62 melanoma
LOX IMVI melanoma = test system: LOX IMVI melanoma
SK-MEL-28 melanoma = test system: SK-MEL-28 melanoma

SMILES	growth (HCT-15 colon)	growth (HT29 colon)	growth (SNB-75 CNS)	growth (SNB-19 CNS)	growth (U251 CNS)	growth (PC-3 prostate)	growth (SK-MEL-5 melanoma)	growth (UACC-62 melanoma)	growth (LOX IMVI melanoma)	growth (SK-MEL-28 melanoma)
O=C(Cn1cc(CN2C(=O)c3ccc([N+](=O)[O-])cc3C2=O)nn1)Nc1ccccc1Br	102%	112%	87.5%	102%	109%	102%	104%	90.7%	116%	108%
O=C(NNc1nc2cc(F)c(F)cc2n2cccc12)c1ncccn1	28.8%	34.3%	-1.51% (active)	25.8%	18.3%	32.4%	-70.7% (active)	18.3%	16.1%	25.7%
CC(C)SC1=NC(=C(C(=N1)NC2=ClC=CC=C2)C#N)C3=CC=CC=C3	63%	80.5%	26.5%	69.5%	49.7%	78.2%	91.2%	84%	70%	87.7%
CCNCc1c(-c2cccc(OC(F)(F)F)c2)[nH]c2ccc(N3CCCC3)cc2c1=O	9.2% (active)	7.01% (active)	-5.02% (active)	19.8%	20%	14.6%	15.5%	30.3%	21.9%	48%
COc1cc2c3c(n(CCCN4CCCCC4)c(=O)c2cc1OC)-c1cc2c(cc1C3=O)OCO2	-84.2% (active)	-96.9% (active)	-85.3% (active)	-72.3% (active)	-92.5% (active)	-87% (active)	60.8%	59.2%	-74% (active)	-79.4% (active)
Cn1cc2c(c1)-c1c(sc3nc(-c4ccc(NC(=O)Nc5cc(C(C)(C)C)on5)cc4)cn13)CC2	12.2%	21.9%	-1.5% (active)	46.7%	24.3%	38.7%	63.1%	87.7%	16.9%	54.2%
Cc1nn(-c2ccccc2)c2nc(CCl)[nH]c(=O)c12	90.6%	106%	93.9%	89.4%	101%	102%	98.7%	96.2%	2.09% (active)	110%
Cc1ccc(-c2nnc3sc(C4=Cc5ccccc5OC=C4)nn23)cc1	92.9%	101%	79.1%	92.1%	96.6%	96.7%	92.2%	91.6%	116%	97.1%
COc1cc2c3c(n(CCCNCC4CC4)c(=O)c2cc1OC)-c1cc2c(cc1C3=O)OCO2	-72.2% (active)	-70.6% (active)	66.8%	42.3%	-95.7% (active)	40%	53.2%	45.7%	-77.7% (active)	89.7%
O=C(NCCCNc1cc(-c2cn(-c3ccccc3)nc2-c2cccc(O)c2)ccn1)Nc1ccc(F)cc1	-11.7% (active)	3.6% (active)	6.84% (active)	26.9%	3.22% (active)	16%	-55% (active)	8.05% (active)	6.07% (active)	-61.3% (active)
COc1ccc(-c2nc3cc(Cl)c(Cl)cc3n2CC(=O)N=Nc2c(O)[nH]c3ccc(Br)cc23)cc1	-44.8% (active)	-24% (active)	47.3%	22%	-58% (active)	-47.1% (active)	51.5%	4.88% (active)	-77.9% (active)	-66.9% (active)
C#C[C@]1(O)CC[C@H]2[C@@H]3CC=C4c5sc(Nc6ccc(OC)nc6)nc5CC[C@]4(C)[C@H]3CC[C@@]21C	-66.4% (active)	-4.57% (active)	-8.98% (active)	50.5%	17.8%	29.9%	52.1%	70.5%	–	68.8%
CC(C)c1nn(-c2ccccc2)c(N2CCCCC2)c1/C=N/NC(N)=S	70.8%	81.4%	61.6%	92%	97.9%	82.5%	87.5%	92.5%	–	109%
O=C(COc1ccc(C2SCC(=O)N2c2ccc(F)cc2)cc1)c1ccccc1 (stereo not drawn)	95.7%	109%	83.1%	91.5%	101%	79.2%	97.7%	61.4%	87.6%	102%
CCCCCCNC(=O)Oc1ccc(/C(=C(\C)c2ccc(OC)cc2)c2ccc(OCCN(C)C)cc2)cc1	30.8%	15.8%	77.2%	74.9%	58.8%	66.2%	69.9%	89.4%	-48.5% (active)	76.2%
NC(=O)c1c(NC(=O)c2cccc(OC(F)(F)F)c2)sc2c1CCC(=O)C2	19.2%	40.3%	43.6%	43.1%	28.7%	21.3%	95.4%	60.7%	28.5%	82.6%
C#C[C@]1(O)CC[C@H]2[C@@H]3CC=C4c5sc(Nc6ccncc6)nc5CC[C@]4(C)[C@H]3CC[C@@]21C	-71.4% (active)	-4.61% (active)	-49.4% (active)	-36.8% (active)	1.97% (active)	1.86% (active)	-83.9% (active)	-22.8% (active)	–	-55.1% (active)
CC1CCN(S(=O)(=O)c2ncsc2-c2ccccc2)CC1	79%	88.5%	55.6%	83%	57.9%	80.8%	96.8%	96.5%	–	75.3%
CN(C)c1ccc(/C=N/Nc2nc(N/N=C/c3ccc(N(C)C)cc3)nc(N3CCOCC3)n2)cc1	22.4%	102%	87.4%	91.3%	44.3%	87.7%	100%	97.8%	87.7%	106%
C#C[C@]1(O)CC[C@H]2[C@@H]3CC=C4c5sc(Nc6cccc(Cl)n6)nc5CC[C@]4(C)[C@H]3CC[C@@]21C	-66.9% (active)	3.69% (active)	-25% (active)	-1.43% (active)	4.83% (active)	4.35% (active)	-90.7% (active)	-14.4% (active)	–	-59.9% (active)
C#C[C@]1(O)CC[C@H]2[C@@H]3CC=C4c5sc(Nc6nc(C)cc(OC)n6)nc5CC[C@]4(C)[C@H]3CC[C@@]21C	35.3%	60.8%	-10.8% (active)	55%	34.2%	27.5%	17.9%	0.98% (active)	–	21.1%
CC(C)(C)CC(C)(C)n1nnnc1C(Nc1ccccc1)c1cc2cccc3ccc4cccc1c4c32 (stereo not drawn)	78.5%	70.7%	99.9%	95.1%	88.7%	50.4%	89.6%	67.4%	85.1%	90%
O=C1c2c(c3c4cc(Br)ccc4[nH]c3c3ccc4ccccc4c23)C(=O)N1CCN1CCNCC1	-87.3% (active)	8.96% (active)	85%	77.3%	-47.3% (active)	67.2%	91.4%	78.8%	–	95.9%

— PubChem BioAssay (NCI)
